Test results published in PubChem BioAssay (NCATS).
Results filed as inconclusive are left out. Values without a mark were called inactive. Calls follow the shape of the full dose curve.

Assay: qHTS for inhibitors of Rabies Virus screened against the NCATS CANVASS Library (AID 1347402); also: 0% is about no effect
Conditions: Rabies virus infection cell assay; series mostly up to 45.9 µM; activity change, negative = inhibition: at the top concentration

| SMILES | activity change, negative = inhibition |
| --- | --- |
| C/C(=C\[C@@H](C)CC/C=C/CC/C=C/C(=O)O)[C@H](O)[C@H](C)C(=O)CCCC1CC(=O)NC(=O)C1 | 5.03% |
| CC1(C)[C@H](Br)CC[C@]23C[C@]4(C)C(=O)CC12C[C@H]34 | -20.5% |
| C[C@@]12CCC[C@@](C)(C(=O)O)[C@H]1C[C@@H](O)[C@]13C[C@H]4C[C@H](O[C@@]4(C)C1)[C@@H]23 | 1.5% |
| CC1C(=O)C23CCC1C[C@@]21O[C@H]2C(C)(C)C=CC(=O)[C@@]23COC1=O (some centres not stated) | -2.78% |
| C/C1=C/[C@@H](C)[C@H](O)[C@@H](O)/C=C/CC/C=C/C(=O)O[C@@H]1[C@H](C)C(=O)/C=C/CC1CC(=O)NC(=O)C1 | 11.6% |
| C=C1/C=C\C(CCC)=C\c2csc(n2)C(C)NC(=O)C[C@@]2(CC(=O)O)CCC(=C)[C@H](C1)S2 (some centres not stated) | -15.5% |
| CNc1ccc(Cl)cc1C(=O)OC[C@]1(C)[C@H]2CC[C@]3(C)[C@@H](C[C@@H](OC)[C@H](C)[C@H]3C3=C(O)C(=O)OC3O)[C@]2(C)CC[C@H]1O (some centres not stated) | -5.13% |
| C=C1C[C@@]23C=CC(=O)[C@@](C)(CCCC(C)C(=O)O)[C@@H]2C[C@@H]1CC3 (some centres not stated) | -9.66% |
| C[C@]12CC[C@]3(C1)[C@H](CC2=O)CC(OC(=O)c1ccccc1)[C@H]1[C@@](CO)(C(=O)O)CCC[C@@]13C (some centres not stated) | -3.93% |
| CN1C(=O)C(=O)N2C(=C[C@]3(c4c[nH]c5ccccc45)c4ccccc4N[C@H]23)C1=O | -6.33% |
| C=C[C@@]1(C)CC[C@@H]([C@H](C)C(=O)/C=C/C(C)(C)O)O1 | -16.7% |
| CO[C@H]1[C@@H](OC(=O)/C(C)=C\[C@@H]2O[C@@H]2[C@H]2O[C@H]2C)[C@H](O)[C@H](OCC23C[C@@H]4[C@H](C)CC[C@H]4C4(C=O)CC2C=C(C(C)C)C34C(=O)O)O[C@@H]1C (some centres not stated) | -16.9% |
